# Screens from PubChem BioAssay.
# Shown is part of a subset that was picked to be rich in hits.
# FBPA Giardia inh = blocks Giardia fructose-bisphosphate aldolase activity. purified Giardia FBPA. Potency, µM (top dose mostly 59.6 µM), without a hit: at the highest dose activity, negative = inhibition, usual class: inhibitors. actives 0.71% (n = 290,000). AID 2451; note: potency is the fitted concentration of half-maximal effect; % is set by controls: 0 for no effect and ±100 for the full control effect; nearly all actives have a fitted effect of over 55% in size
#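 Giardia FBPA (40 nM reagent) was preincubated 10 min at RT with compound (up to 57.5 uM final), then substrate plus GAPDH/TPI/NAD/arsenate coupling system with diaphorase/resazurin was added; resorufin fluorescence (525/598 nm) was read after 20 min.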
# TbPYK inhibitor = blocks Trypanosoma brucei pyruvate kinase; Q57TT1; TbPYK enzyme, Kinase-Glo Plus ATP luminescence, 45 min; Potency, µM (highest dose often 76.8 µM), for the others: at the top dose activity, negative = inhibition, actives largely listed as inhibitors; actives 0.12% (n = 410,000); AID 624173; note: potency is the fitted concentration of half-maximal effect; % is set by controls: 0 for no effect and ±100 for the full control effect; nearly all actives have a fitted effect of over 50% in size
#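 In this concentration-response screen, enzyme-free wells defined baseline while DMSO plates tracked drift. Each reaction combined TbPYK, substrate, compound and 130 uM ADP for 45 min at room temperature. Kinase-Glo Plus luminescence gave the signal.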
# Cycloheximide cs = affects cycloheximide protein synthesis inhibition readout, counter-screen; cell reporter, cycloheximide protein synthesis inhibition counterscreen; actives 12% (n = 300,000); max response, %; in the data active = max response mostly above about 13%, no sharp cut-off; inactive = mostly below about 14%; note: read at 38.3 µM for the half of the compounds with a filed dose; 0% is about no effect
# Shiga inhibitor = inhibitors of Shiga toxin in Vero cells; Vero cells, Shiga toxin protein synthesis inhibition reporter; inhibition, % at 38.7 µM; actives 9.2% (n = 290,000); AID 2315; in the data active = inhibition mostly above about 28%, no sharp cut-off; inactive = mostly below about 43%; note: 0% is about no effect
# LmPK inh = blocks Leishmania mexicana pyruvate kinase activity; Q27686; AID 1721; Potency, µM (doses to about 57.5 µM), inactives show at the top dose activity change, negative = inhibition, usual class: inhibitors; actives 0.37% (n = 290,000); purified LmPK, Kinase-Glo ATP luminescence, 1 h; note: potency is the fitted concentration of half-maximal effect; % is set by controls: 0 for no effect and ±100 for the full control effect
# Target sequence (Q27686 whole entry, looked up): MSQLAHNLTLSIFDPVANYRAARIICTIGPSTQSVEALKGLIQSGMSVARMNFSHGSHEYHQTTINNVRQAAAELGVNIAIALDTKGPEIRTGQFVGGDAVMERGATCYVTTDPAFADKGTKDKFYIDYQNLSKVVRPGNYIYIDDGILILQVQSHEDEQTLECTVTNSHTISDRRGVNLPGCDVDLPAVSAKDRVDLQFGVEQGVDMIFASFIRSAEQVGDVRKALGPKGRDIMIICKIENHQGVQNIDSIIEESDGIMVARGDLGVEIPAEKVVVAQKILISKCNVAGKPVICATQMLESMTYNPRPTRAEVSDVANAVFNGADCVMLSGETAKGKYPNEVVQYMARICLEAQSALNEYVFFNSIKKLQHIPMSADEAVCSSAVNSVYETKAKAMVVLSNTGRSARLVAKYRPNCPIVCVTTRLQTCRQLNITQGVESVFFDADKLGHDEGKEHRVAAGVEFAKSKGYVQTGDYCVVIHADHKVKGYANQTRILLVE
#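 Kinase-Glo luminescence read after 1 h RT reaction of 0.1 nM LmPK with 0.5 mM PEP and 0.1 mM ADP. Activity scaled between uninhibited and enzyme-free controls.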
# RE007 growth inh = less growth of the S. pombe RE007 Vpr strain | S. pombe RE007 Vpr strain, BacTiter-Glo ATP luminescence, 24 h | Potency, µM (series often up to 92.2 µM), for the others: at the highest dose activity change, negative = less growth, most hits filed as inhibitors | actives 0.21% (n = 360,000) | AID 651644; active = well fitted falling curve with a large enough effect; inconclusive = small, poorly fitted or top-dose-only effect; inactive = no such curve, though single readings can be large or run the other way; note: potency is the fitted concentration of half-maximal effect; % is set by controls: 0 for no effect and ±100 for the full control effect; nearly all actives have a fitted effect of over 50% in size
#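 Fission yeast RE007 carrying one integrated HIV-1 vpr copy, seeded at OD 0.01 in PMG+AL medium with 23 nL pinned compound. Grown 24 h at 30 degrees; viability read by BacTiter-Glo luminescence after 5 min.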
# The depositor's hits bear a star; ? = inconclusive; · = not tested or not shown; + = active, no number; [ ] = dose if it differs, or a comment. Unless noted, calls come from the whole dose curve; as a rule, active = well fitted curve in the direction sought with a large enough effect; inconclusive = small, poorly fitted or top-dose-only effect, or another doubt; inactive = no such curve, though single readings can be large; an effect the other way counts as inactive or inconclusive.
SMILES,FBPA Giardia inh,TbPYK inhibitor,Cycloheximide cs,Shiga inhibitor,LmPK inh,RE007 growth inh
Cc1cc(C(=O)COC(=O)CCC(=O)c2ccc3c(c2)OCCO3)c(C)n1Cc1ccco1,1.0%,2.3%,12.0,31.3,-0.3%,4.7%
COCC(=O)N(Cc1ccccc1)c1ccccn1,1.5%,2.8%,-3.7,-3.2,-1.7%,5.6%
CCOC(=O)c1oc2nc(C)c3c(c2c1N)CC(C)(C)OC3,-7.9%,?,9.3,-1.8,-0.5%,-2.0%
Cc1ccc(S(=O)(=O)N2CCCC2CNC(=O)c2ccc(F)c(F)c2)cc1 (stereo unspecified),·,-3.6%,·,·,·,5.9%
O=C(N/N=C/c1ccccn1)NC12CC3CC(CC(C3)C1)C2,20.3%,-3.1%,39.2*,70.1*,1.5%,-4.6%
Cc1cccc(/C=N/NC(=O)NC2CCCCC2)c1,1.9%,2.4%,39.4*,68.8*,0.2%,-17.4%
O=C(Nc1ccc(C(=O)Oc2ccccc2)c(O)c1)c1ccco1,-11.6%,?,54.6*,131.1*,-9.7%,-1.6%
CCOC(=O)N1N=C(c2ccccc2)CC1(O)C(F)(F)F (stereo unspecified),0.5%,0.2%,49.3*,101.1*,-16.6%,4.4%
CCCc1nnc2n1N=C(c1ccc(-c3cc(Cl)ccc3Cl)o1)CS2,1.5%,·,21.3*,+,1.0%,·
CN(C(=O)c1ccc(Cl)cc1)c1ccc(OCC(=O)Nc2cc(C(=O)O)ccc2Cl)cc1,·,-6.6%,·,·,·,-2.8%
Cc1coc2cc3oc(=O)c(CC(=O)NCc4cccc(Cl)c4)c(C)c3cc12,·,4.3%,·,·,·,·
CO[C@@H]1COC(=O)[C@H](C)NC(=O)[C@@H](C)COC(=O)[C@H](C)NC(=O)C/C=C\[C@H]1C,0.3%[12.9 µM],·,·,·,·,·
O=c1cc(-c2ccccc2Cl)oc2cc(O)cc(O)c12,0.4%,3.2%,45.8*,93.6*,1.1%,22.2%
S=C(NCCN1CCOCC1)Nc1ccc(Cl)cc1,0.9%,2.0%,1.1,-1.4,-0.5%,-0.2%
O=C(COC(=O)c1cccnc1Cl)c1ccccc1,·,-17.8%,47.1*,70.8*,?,-5.8%
c1ccc(CNC2CC3CCC2C3)cc1 (stereo unspecified),·,-3.8%,·,·,·,-2.9%
CC(=O)NC(C)C(=O)OCC(=O)c1ccc(-c2ccccc2)cc1 (stereo unspecified),2.9%,-1.7%,16.1*,49.1*,2.2%,2.3%
CCOC(=O)c1sc(NC(=O)C(C)(C)C)cc1C,-3.0%,2.7%,27.6*,+,0.7%,12.0%
COc1cccc(NC(=O)c2sc3nc4n(c(=O)c3c2C)CCC4)c1,·,5.3%,48.8*,68.9*,3.8%,12.3%
O=C(Nc1ncc2c(n1)-c1ccccc1CC2)c1ccccc1,-7.7%,13.1%,20.0*,62.9*,-1.0%,-14.2%
COC(=O)c1sc2nc3c(cc2c1N)COC(C)(C)C3,-6.8%,0.7%,79.8*,198.3*,-2.1%,-11.9%
CCCCNC(=O)C1CCN(Cc2ccc(OCc3ccccc3)c(OC)c2)CC1,-21.3%,6.8%,41.7*,44.1*,-7.6%,1.9%
COc1ccc(CNc2cccc(C)n2)c(O)c1,9.3%,4.0%,3.0,10.7,-4.4%,-3.7%
CCCC(=O)N/N=C1\CS(=O)(=O)N(C)c2ccsc21,4.6%,4.6%,4.2,26.9,4.3%,5.0%
CC(=O)NC(c1cccc(F)c1)c1nc(-c2cc(F)cc(Cl)c2)cs1 (stereo unspecified),·,0.4%,·,·,·,5.1%
SMILES,FBPA Giardia inh,TbPYK inhibitor,Cycloheximide cs,Shiga inhibitor,LmPK inh,RE007 growth inh
O=C(Nc1ccc(N2CCN(C(=O)c3ccco3)CC2)cc1)c1ccc(F)cc1,-2.5%,3.4%,-1.9,3.0,13.1%,-6.7%
COC1=C(OC)C(=O)C(CC=C(C)CCC=C(C)CCC=C(C)CCC=C(C)CCC=C(C)CCC=C(C)CCC=C(C)CCC=C(C)CCC=C(C)CCC=C(C)C)=C(C)C1=O,·,-0.1%,·,·,·,·
COc1ccc2[nH]cc(CCNc3ncnc4ccc(-c5ccccc5C#N)cc34)c2c1,-3.7%,·,·,·,·,·
CCc1ccc(/C=N/NC(=O)c2cc(C3CC3)nc3ccccc23)s1,3.7%,-6.4%,-2.7,1.6,-0.5%,11.1%
O=C(Nc1ccc(N2CCCCC2)cc1)c1cccnc1,-6.1%,-9.2%,22.0*,129.2*,-8.3%,-8.5%
CC(=O)c1ccccn1,·,0.2%,·,·,·,7.4%
CCS(=O)(=O)n1nc(-c2ccc(Cl)cc2)nc1N,5.6%,-0.1%,14.7,30.0,-1.8%,6.8%
N#Cc1ccc2c(c1)C[C@]1(c3ccsc3)Oc3c(c(=O)oc4ccccc34)C2O1,-1.3%[12.9 µM],·,24.0*,+,-3.0%[11.5 µM],·
